Drawing on PubChem BioAssay (Tox21), this text covers Potency for 29 compounds.

Records with an inconclusive call do not appear. A call without a number means that no potency is given here. More than one record can exist for a structure, and the calls need not agree. Activity calls are given as the source filed them. Calls follow the shape of the dose curve; as a rule, active = well fitted curve in the direction sought with a large enough effect in the repeat runs; inconclusive = weak or mixed curves; inactive = no such curve, though single readings can be large; an effect the other way counts as inactive or inconclusive.
Potency is read from the fitted curve at half-maximal effect.

Test system in the first experiment: not listed separately
As to the kind of experiment: qHTS assay to identify small molecule antagonists of the androgen receptor (AR) signaling pathway using the MDA cell line in the presence of 0.5 nM R1881 - cell viability counter screen (AID 1259242). Also: nearly all actives have a fitted effect of over 45% in size. Conditions: MDA-kb2 viability, CellTiter-Fluor protease fluorescence, 16 h; series mostly up to 92.4 µM. The procedure, abridged: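 MDA-kb2 cells (human breast carcinoma, stably carrying MMTV-luciferase reporter) were exposed to compounds with 0.5 nM R1881 (final) for 16 hr at 37C, 0% CO2; viability then read as live-cell protease fluorescence (CellTiter-Fluor, 30 min) in the same wells.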
For `O=C1OC(c2ccc(O)cc2)(c2ccc(O)cc2)c2ccccc21`, the Potency result is “inactive”.

With `N[C@@H](Cc1c[nH]c2ccccc12)C(=O)O`, the Potency entry was “inactive”.

As for `NC(=O)c1ccc([N+](=O)[O-])cc1Cl`, the Potency result is “inactive”.

On to `CN(C)C=O`, for which the Potency entry is “inactive”.

As for `C=C(C)OC(C)=O`, the Potency result is “inactive”.

With `CC(=O)/C=C/C1=C(C)CCCC1(C)C`, the Potency result was “inactive”.

Take `c1ccc2[nH]c(-c3cscn3)nc2c1`: the Potency result was “inactive”.

`CC1=C(/C=C/C(C)=C/C=C/C(C)=C/C(=O)O)C(C)(C)CCC1`: the Potency entry was “inactive”.

For `CCCCC/C(C=O)=C\c1ccccc1`, the Potency result is “inactive”.

As for `Cc1cccc(C)c1O`, the Potency result is “inactive”.

For the compound `Cc1cccc(Nc2cc(Cl)nc(SCC(=O)O)n2)c1C`, the Potency result is “inactive”.

On to `CC(C)CC(C)CC(O)CC(C)C` (stereo not drawn), for which the Potency entry is “inactive”.

Regarding `CC(=O)CCC(C)C`, the Potency result was “inactive”.

With `C[C@]12CC[C@@H]3c4ccc(O)cc4CC[C@H]3[C@@H]1CCC2=O`, the Potency result was “inactive”.

Take `COc1ccccc1NC(=O)CC(C)=O`: the Potency result is “inactive”.

On to `COc1ccccc1O`, for which the Potency entry was “inactive”.

Consider `O=C(O)CCCCC1CCSS1` (stereo not drawn), for which the Potency entry is “inactive”.

For the compound `C#C[C@]1(O)CC[C@H]2[C@@H]3CCc4cc(O)ccc4[C@H]3CC[C@@]21C`, the Potency entry is “inactive”.

As to `CCCCOCCOCCOC(C)=O`, the Potency result is “inactive”.

Consider `COc1ccc(O)cc1`, for which the Potency entry was “inactive”.

In the case of `COc1cc2c(c(OC)c1OC)-c1ccc(OC)c(=O)cc1[C@@H](NC(C)=O)CC2`, the Potency entry was “inactive”.

On to `C[C@]12CC[C@@H]3c4ccc(O)cc4C[C@@H](CCCCCCCCCS(=O)CCCC(F)(F)C(F)(F)F)[C@H]3[C@@H]1CC[C@@H]2O` (stereo partly drawn), for which the Potency entry is “inactive”.

Regarding `CO[C@H]1C=CO[C@@]2(C)Oc3c(C)c(O)c4c(O)c(c(/C=N/N5CCN(C)CC5)c(O)c4c3C2=O)NC(=O)/C(C)=C\C=C[C@H](C)[C@H](O)[C@@H](C)[C@@H](O)[C@@H](C)[C@H](OC(C)=O)[C@@H]1C`, the Potency was 30.8 µM (active).

With `COC(=O)C1CCC(C(=O)OC)CC1` (stereo not drawn), the Potency entry was “inactive”.

For the compound `COCC(C)N` (stereo not drawn), the Potency result is “inactive”.

Consider `O=C1CCCCCN1`, for which the Potency result was “inactive”.

`NC(=O)OCC(COC(N)=O)c1ccccc1`: the Potency entry was “inactive”.

For `CCCCOC(=O)CCCCCCCCC(=O)OCCCC`, the Potency result is “inactive”.

Take `NC(=O)NO`: the Potency result was “inactive”.

In a further experiment the target is Androgen receptor (Homo sapiens) (UniProt P10275). Put plainly: qHTS assay to identify small molecule antagonists of the androgen receptor (AR) signaling pathway using the MDA cell line in the presence of 0.5 nM R1881 (AID 1259243). Also: nearly all actives have a fitted effect of over 50% in size. The settings on record: MDA-kb2 MMTV-luciferase, R1881 0.5 nM, 16 h; series mostly up to 92.4 µM. The gist of the method: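 MDA-kb2 human breast carcinoma cells carrying an MMTV-luciferase reporter (AR- and GR-responsive) were plated, rested 5 hr at 37C, dosed with compounds, then stimulated with 0.5 nM R1881 (final) for 16 hr; luminescence was read after ONE-Glo.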
Androgen receptor (Homo sapiens), sequence (P10275 whole entry, looked up): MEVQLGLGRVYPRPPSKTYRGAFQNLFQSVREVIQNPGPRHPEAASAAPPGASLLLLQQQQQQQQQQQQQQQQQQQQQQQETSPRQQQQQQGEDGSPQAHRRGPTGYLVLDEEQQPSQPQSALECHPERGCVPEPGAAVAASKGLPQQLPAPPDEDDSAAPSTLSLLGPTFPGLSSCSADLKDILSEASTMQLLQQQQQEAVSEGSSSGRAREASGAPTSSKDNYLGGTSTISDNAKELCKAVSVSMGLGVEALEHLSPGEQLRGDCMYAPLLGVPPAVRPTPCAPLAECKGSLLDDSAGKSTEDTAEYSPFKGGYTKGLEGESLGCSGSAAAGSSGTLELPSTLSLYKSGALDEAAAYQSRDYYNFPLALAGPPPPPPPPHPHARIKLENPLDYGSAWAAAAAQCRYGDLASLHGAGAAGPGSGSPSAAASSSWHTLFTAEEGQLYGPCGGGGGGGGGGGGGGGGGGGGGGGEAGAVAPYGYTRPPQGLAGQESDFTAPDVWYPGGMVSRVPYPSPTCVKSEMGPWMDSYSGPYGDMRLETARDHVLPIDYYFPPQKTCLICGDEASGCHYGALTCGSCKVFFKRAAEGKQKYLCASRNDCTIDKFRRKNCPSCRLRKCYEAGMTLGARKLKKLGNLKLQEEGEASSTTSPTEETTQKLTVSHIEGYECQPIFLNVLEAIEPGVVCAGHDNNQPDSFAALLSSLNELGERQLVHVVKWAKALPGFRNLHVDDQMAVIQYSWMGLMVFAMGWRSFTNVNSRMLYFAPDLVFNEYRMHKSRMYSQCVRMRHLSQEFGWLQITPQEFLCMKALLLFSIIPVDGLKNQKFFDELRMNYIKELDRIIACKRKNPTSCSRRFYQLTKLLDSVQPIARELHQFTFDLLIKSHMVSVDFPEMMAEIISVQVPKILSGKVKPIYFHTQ
In general terms: qHTS replaces the single test concentration by a dilution series.
For `O=C1OC(c2ccc(O)cc2)(c2ccc(O)cc2)c2ccccc21`, the Potency is 48.6 µM (active) and inactive.

Consider `c1ccc2[nH]c(-c3cscn3)nc2c1`, for which the Potency entry is “inactive”.

Turning to `Cc1cccc(C)c1O`, the Potency entry is “inactive”.

Regarding `Cc1cccc(Nc2cc(Cl)nc(SCC(=O)O)n2)c1C`, the Potency result was “inactive”.

As for `COc1ccc(O)cc1`, the Potency result is “inactive”.

As for `COc1cc2c(c(OC)c1OC)-c1ccc(OC)c(=O)cc1[C@@H](NC(C)=O)CC2`, the Potency entry was “inactive”.

For the compound `C[C@]12CC[C@@H]3c4ccc(O)cc4C[C@@H](CCCCCCCCCS(=O)CCCC(F)(F)C(F)(F)F)[C@H]3[C@@H]1CC[C@@H]2O` (stereo partly drawn), the Potency was 8.41 µM (active).

On to `COCC(C)N` (stereo not drawn), for which the Potency result is “inactive”.

On to `NC(=O)OCC(COC(N)=O)c1ccccc1`, for which the Potency entry was “inactive”.
